# Hits are enriched below; roughly 3.2% of the tested compounds scored in any of these assays.
# CRE-bla Fsk: modulators of forskolin-stimulated CRE signaling in CHO cells; hit rate 2.5% among 71,000; Potency, µM (series often up to 38.2 µM), without a hit: top-dose activity change, negative = inhibition, most hits filed as activators; CHO CRE-bla reporter (cAMP response element driving beta-lactamase), forskolin EC10, beta-lactamase ratio; active = well fitted activation curve with a large enough effect in the signal ratio, with a control signal flat, not every such curve was filed as active; inconclusive = small, poorly fitted or top-dose-only effect, or effect the other way, or a change in a side signal; the % refers to the signal ratio; note: potency is the fitted concentration of half-maximal effect; % of control where 0% means no effect
#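 The 460nm/530nm emission ratio after CCF4 loading defined %Activity, from which AC50 values were obtained. CRE-bla CHO cells received compound dilution series together with an EC10 level of NKH 477 for 3 hours at 37 degrees Celsius.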
# 15-hLO inh: blocks human 15-lipoxygenase activity | P16050 | Potency, µM (highest dose often 57.1 µM), for inactives: at the top dose activity change, negative = inhibition, hits mostly inhibitors | AID 887 | purified 15hLO-1, xylenol orange hydroperoxide absorbance | hit rate 1.4% among 74,000; note: potency is the fitted concentration of half-maximal effect; % is set by controls: 0 for no effect and ±100 for the full control effect; nearly all actives have a fitted effect of over 55% in size
# Target sequence (P16050 whole entry, looked up): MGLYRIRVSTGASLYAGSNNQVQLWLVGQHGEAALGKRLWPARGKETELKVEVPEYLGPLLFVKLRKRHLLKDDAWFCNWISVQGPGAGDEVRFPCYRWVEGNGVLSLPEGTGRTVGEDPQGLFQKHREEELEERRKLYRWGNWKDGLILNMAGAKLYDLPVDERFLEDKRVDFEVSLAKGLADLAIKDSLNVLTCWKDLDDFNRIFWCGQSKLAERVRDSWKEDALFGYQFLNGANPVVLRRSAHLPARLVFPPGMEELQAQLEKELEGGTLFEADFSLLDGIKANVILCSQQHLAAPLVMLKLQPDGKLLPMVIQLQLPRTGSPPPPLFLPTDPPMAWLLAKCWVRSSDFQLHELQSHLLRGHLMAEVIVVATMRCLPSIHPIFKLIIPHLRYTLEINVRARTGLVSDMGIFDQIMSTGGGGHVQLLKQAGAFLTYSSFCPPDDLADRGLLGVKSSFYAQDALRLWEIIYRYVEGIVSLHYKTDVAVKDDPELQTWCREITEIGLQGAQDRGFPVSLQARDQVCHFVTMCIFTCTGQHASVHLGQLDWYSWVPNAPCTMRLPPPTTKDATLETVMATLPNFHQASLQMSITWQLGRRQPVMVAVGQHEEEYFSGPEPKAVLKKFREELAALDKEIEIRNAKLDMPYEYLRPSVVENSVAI
#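 Hydroperoxide formed from arachidonic acid (50 uM) by purified human 15hLO-1 (40 nM) oxidizes ferrous iron, and the ferric-xylenol orange complex is read at 573 versus 405 nm. Compounds were preincubated 15 min; reaction ran 6 min at room temperature.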
# ERK AVP block: blocks ERK signaling stimulated by vasopressin | HEK293-V1b, vasopressin-stimulated pERK AlphaScreen | Potency, µM (top dose mostly 57.5 µM), for inactives: top-dose activity, negative = inhibition, usual class: inhibitors | hit rate 0.99% among 72,000; note: potency is the fitted concentration of half-maximal effect; % is set by controls: 0 for no effect and ±100 for the full control effect; nearly all actives have a fitted effect of over 55% in size
#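 HEK293 cells stably expressing V1b receptor, preincubated 30 min at 37 °C with compound, then stimulated 5 min with 25 nM vasopressin. Phospho-ERK by AlphaScreen SureFire after 5 h RT; normalized to DMSO and vasopressin; AC50 by Hill fit.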
# 15-hLO-2 inh: inhibitors of human 15-lipoxygenase 2 (ALOX15B) | O15296 | purified 15hLO-2, xylenol orange hydroperoxide absorbance | Potency, µM (highest dose often 57.1 µM), for inactives: at the top dose activity change, negative = inhibition, most hits filed as inhibitors | hit rate 0.56% among 110,000 | AID 881; note: potency is the fitted concentration of half-maximal effect; % is set by controls: 0 for no effect and ±100 for the full control effect; nearly all actives have a fitted effect of over 60% in size
#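 Read-out: hydroperoxide product oxidises ferrous iron, measured as xylenol orange complex via the 573-to-405 nm absorbance ratio after 30 min. Reaction: 50 nM enzyme, 15 min compound preincubation, 45 uM arachidonic acid, 90 min RT, Hepes pH 7.5 with Triton X-100.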
# CHO via 24h: CHO cell toxicity at 24 h by ATP luminescence; shares compounds with CRE-bla Fsk; CRE-bla CHO viability, ATP luminescence, 24 h; activity, negative = viability loss, % at 46.1 µM; 120 tested, under 10 active
# CHO via 40h: cytotoxicity in CRE-bla CHO cells at 40 h; AID 906; Potency, µM, for inactives: max response, hits mostly inhibitors; 120 tested, under 10 active; shares compounds with CRE-bla Fsk; CRE-bla CHO viability, ATP luminescence, 40 h
# CREB luc CRC: confirmation of CRE signaling potentiators in HEK293 CREB reporter cells; shares compounds with CRE-bla Fsk; HEK293 CRE-luc2P, NKH477 EC10 potentiation, luminescence, 4 h; Potency, µM (series often up to 38.3 µM), for inactives: top-dose activity, positive = activation, usual class: activators; hit rate 80% among 120; AID 907
# An asterisk follows results filed as active; ? = inconclusive; · = not tested or not shown; ! = a repeat was not active; [ ] = another dose, or the depositor's remark. Unless noted, calls come from the whole dose curve; as a rule, active = well fitted curve in the direction sought with a large enough effect; inconclusive = small, poorly fitted or top-dose-only effect, or another doubt; inactive = no such curve, though single readings can be large; an effect the other way counts as inactive or inconclusive.
SMILES,CRE-bla Fsk,15-hLO inh,ERK AVP block,15-hLO-2 inh,CHO via 24h,CHO via 40h,CREB luc CRC
COc1cc(C2NC(=O)NC(C)=C2C(=O)OC(C)(C)C)ccc1OCC(N)=O (configuration not stated),-4%,14%,-14%,0%,7,-2%,13µM*
Oc1c(CN2CCCCC2)cc(COCc2ccccc2)c2cccnc12,-18%,25%,6%,35%,·,·,·
O=c1[nH]c(SCc2ccccc2Cl)nc2c1cnn2-c1ccccc1,0.79µM*,6%,·,-4%,-19,-21%,6.3µM*
Cc1ccc(C)c(N2CCN(S(=O)(=O)c3ccc4c(c3)OCCO4)CC2)c1,6%,-5%,-2%,-2%,3,-17%,13µM*
CCCN(CCC)c1nc2ccccc2n2c(C)nnc12,0%,?,-20%,14%,-10,-21%,10µM*
CC1(C)Cc2c(sc3nc(SCC#N)n(C4CCCCC4)c(=O)c23)CO1,·,·,·,·,-11,-20%,0.63µM*
Cn1c(CC(=O)Nc2ccc(Cl)c(Cl)c2)nnc1SCC(=O)Nc1nccs1,·,·,·,-28%,·,·,·
Cc1nn(-c2ccccc2)c2sc(C(=O)N3CCCCC3)cc12,3.2µM*,1%,20%,21%,-18,?,10µM*
CCOc1cc(C2c3c(oc4cc(C)c(Cl)cc4c3=O)C(=O)N2Cc2ccco2)ccc1O (configuration not stated),13µM*,3%,-10%,-30%,-21,-25%,0.79µM*
CCCN(CCC)CCNC(=O)c1cc2c(=O)n(C)c3ccccc3c2n1C,19%,-7%,-18%,2%,-10,-11%,13µM*
CNc1ncnc2ccc(-c3ccccc3OC)cc12,?,-13%,32%,27%,·,·,·
Cc1cc2oc3c(c(=O)c2cc1C)C(c1cccc(Br)c1)N(Cc1ccco1)C3=O (configuration not stated),-4%,3%,15%,4%,·,·,·
CC(C)[C@@H](OCc1ccccc1)[C@H](C)/C=N\OC[C@@H](O)COCc1ccco1,·,1%[11.4 µM],8%[11.5 µM],·,·,·,·
C[C@@]12CC[C@@H]3[C@@H](CC[C@H]4C[C@@H](O)CC[C@]43C)[C@H]1CC[C@@H]2c1cc(C(F)(F)F)n[nH]1,-5%[7.6 µM],?,38%[11.5 µM],-25%[11.4 µM],·,·,·
CC1(C)O[C@H]2C[C@@H]3[C@H]4CCC5=CC(=O)C=C[C@]5(C)[C@@]4(F)[C@@H](O)C[C@]3(C)[C@]2(C(=O)CO)O1,·,·,·,-5%[0.0915 µM],·,·,·
CC1CCc2c(sc3nc(C4CC4)nc(SCC(=O)NCc4ccco4)c23)C1 (configuration not stated),-1%,13%,-11%,·,3,-2%,8%
Cc1ccc2c(C)nc(Nc3nc(CSc4nnnn4-c4ccccc4)cc(=O)[nH]3)nc2c1,?,-2%,-15%,-2%,-14,-29%,3.2µM*
CN(C)c1ccc(-c2cncnc2Nc2ccccc2)cc1,-15%,?,?,10%,·,·,·
COc1ccc([C@@H]2CNC(=O)C2)cc1OC1CCCC1,0.01µM*!,?,-11%,3%,-6,-12%,0.028µM*
COC(=O)c1ccc(CSc2ccc3nnc(-c4cccc(F)c4)n3n2)o1,7.9µM*,?,·,?,-14,-18%,13µM*
O=C(Nc1ccc(-c2cn3ccsc3n2)cc1)c1ccc(F)c(S(=O)(=O)N2CCOCC2)c1,1.6µM*,-3%,13µM*,9%,?,-22%,2.8µM*
COCCn1c(SCC(=O)N2CCCCC2)nc2ccccc2c1=O,8%,1%,2%,11%,·,·,·
CN1C(=O)NC(c2ccccc2)C2=C1CN(Cc1ccccc1)C2=O (configuration not stated),·,·,·,·,-3,-1%,21%
Cc1nc(SCC(=O)Nc2ccccc2)c2oc3ccccc3c2n1,0.5µM*,5%,-3%,-12%,-18,-18%,5µM*
CN(C)c1nc(N)nc(CSc2n[nH]c(-c3ccccc3)n2)n1,1.6µM*,2%,-25%,-4%,-6,-28%,13µM*
SMILES,CRE-bla Fsk,15-hLO inh,ERK AVP block,15-hLO-2 inh,CHO via 24h,CHO via 40h,CREB luc CRC
COCc1cc(=O)[nH]c(Nc2nc(C)c3ccc(C)cc3n2)n1,8%,6%,-3%,·,-6,-26%,?
CNc1ncncc1-c1ccccc1C,-7%,6%,2%,2%,·,·,·
COc1cccc(Cn2c(=O)c(-c3cccc(C#N)c3)nc3cnc(OC)nc32)c1,?,0%,?,-1%,·,·,·
CC1(C)[C@@H]2CC[C@@]1(C)C(=O)C2,3%,1%[25.6 µM],23%,-2%[0.0915 µM],·,·,·
CCOC(=O)c1ccccc1NC(=O)c1cc(S(=O)(=O)N2CCOCC2)ccc1F,10µM*,-12%,?,-2%,-16,-15%,13µM*
CC[C@]1(O)C[C@@H]2CN(CCc3c([nH]c4ccccc34)[C@](C(=O)OC)(c3cc4c(cc3OC)N(C=O)[C@H]3[C@@](O)(C(=O)OC)[C@H](C(=O)OC)[C@@]5(CC)C=CCN6CC[C@]43[C@H]65)C2)C1,0.5µM*,?,3%,57%,-22,?,8%
N#Cc1cccc(NC(=O)Nc2cccs2)c1,-19%,?,15%,-22%,·,·,·
CCNc1nc(SC(C)C(=O)Nc2ccccc2)nc(N2CCOCC2)n1 (configuration not stated),?,3%,-28%,0%,·,·,·
O=c1c(-c2cccs2)nc2cnc(N3CCNCC3)nc2n1C1CC1,?,1%,29%,-5%,·,·,·
Cc1nc(NCc2ccccc2)c2nc(-c3ccccc3)n(CCCN3CCOCC3)c2n1,?,?,?,7%,·,·,·
CC(=O)O[C@]1(C)N=NC2(CCCCC2)O1,?,0%[11.4 µM],5%[11.5 µM],-5%[11.4 µM],·,·,·
CCC1CCCCN1Cc1nc2c(c(=O)n(C)c(=O)n2C)n1Cc1ccccc1 (configuration not stated),?,-15%,·,·,·,·,·
COC(=O)c1c(-c2cc(OC)c(OC)c(OC)c2)c2ccnc(OCc3ncccn3)c2c(=O)n1Cc1ccnc(C)c1,?,-14%[25.6 µM],5%,13%,·,·,·
CC(=O)c1ccc(OC2C=CC(C#Cc3ccc(Br)cc3)OC2CO)cc1 (configuration not stated),·,-1%[11.4 µM],10%[11.5 µM],·,·,·,·
Cc1cc(C)nc(N2CCN(c3nc(C)nc4c3oc3ccccc34)CC2)n1,0%,2%,-1%,·,5,-5%,3.2µM*
O=C(c1ccc2c(c1)OCO2)N1CCN(c2ccccc2)CC1,7%,-21%,-5%,-9%,·,·,·
Cc1nc(SCC(=O)N2CCCc3ccccc32)c2oc3ccccc3c2n1,0.5µM*,?,-23%,5%,-17,-27%,4µM*
COc1ccc(-n2c(=O)c(-c3cccs3)nc3cnc(Oc4ccccc4)nc32)cc1,?,-21%,-7%,2%,·,·,·
CCCC(=O)c1ccc(N2CCN(C(=O)c3ccccc3)CC2)c(F)c1,-12%,-4%,-29%,-4%,·,·,·
COCc1cc(C)nc(N2CCOCC2)c1C#N,14%,5%,-3%,5%,·,·,·
